# Assay outcomes: PubChem BioAssay, National Center for Advancing Translational Sciences (NCATS)
# In the library only some 14% were active in any assay of this set; here they are far more common.
# AID923 – qHTS Assay for Allosteric/Competitive Inhibitors of Caspase-1: Spectroscopic Profiling in AFC Spectral Region; compound fluorescence, AFC spectral region (405/520 nm); Potency, µM (top dose mostly 57.5 µM), for inactives: at the highest dose fluorescence increase, hits mostly activators; hit rate 1.1% among 75,000; AID 923, 2007; further: potency means the concentration at half of the fitted maximal effect; 0% is about no effect
#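 Baseline compound fluorescence (AFC region, 405 nm ex/520 nm em) taken from the intercept of kinetic reads with 50 nM caspase-1 and 5 uM Ac-WEHD-AFC; normalized to an on-plate AFC standard curve; compounds titrated up to 57 uM.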
# 4-MU autofl – compound fluoresces in the 4-MU spectral region; compound autofluorescence, 340/450 nm, 4-MU equivalents; stronger effect = higher value; max dye-equivalent concentration, M; hit rate 11% among 59,000; in the data active means max dye-equivalent concentration above about 10 nM; inconclusive means mostly about 1.1 nM to 9.6 nM
#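 Intrinsic fluorescence at 340/450 nm (ex/em) was read after 15 min at room temperature in pH 8.0, 100 mM Tris. Each compound concentration expressed as 4-MU-equivalent concentration from a six-point 4-MU standard series on each plate.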
# A350 fluor – compounds fluorescent in Alexa 350 spectral region; Compound autofluorescence, 340/450 nm, Alexa 350 dye-equivalents; stronger effect = higher value; max dye-equivalent concentration, M; hit rate 11% among 59,000; AID 590; in the data active means max dye-equivalent concentration above about 10 nM; inconclusive means mostly about 1.1 nM to 9.6 nM
# CRE Fsk mod – modulators of forskolin-stimulated CRE signaling in CHO cells. Potency, µM (highest dose often 38.2 µM), inactives show at the highest dose activity change, negative = inhibition, hits mostly activators. CHO CRE-bla reporter (cAMP response element driving beta-lactamase), forskolin EC10, beta-lactamase ratio. AID 662. hit rate 2.5% among 71,000; active means well fitted activation curve with a large enough effect in the signal ratio, with a control signal flat, not every such curve was filed as active; inconclusive means small, poorly fitted or top-dose-only effect, or effect the other way, or a change in a side signal; the % refers to the signal ratio; further: potency means the concentration at half of the fitted maximal effect; % of control where 0% means no effect
#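 CRE-bla CHO cells stimulated with EC10 NKH 477 (water-soluble forskolin) and compound titrations, 3 h at 37C; beta-lactamase read with CCF4 after 2 h at room temperature. Activity from 460/530 nm emission ratio, AC50 values for positive or negative modulation.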
# HSD17B inh – inhibitors of human HSD17B10 dehydrogenase; Q99714; recombinant HSD17B10, NADH fluorescence kinetic; Potency, µM (doses to about 57.1 µM), without a hit: top-dose activity change, negative = inhibition, hits mostly inhibitors; hit rate 7.6% among 75,000; AID 893;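 further: the protocol describes HADH2 (HSD17B10) and not the HSD17B4 of the title; potency means the concentration at half of the fitted maximal effect; on the % scale 0 is the no-effect control and ±100 the full control effect; nearly all actives have a fitted effect of over 70% in size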
#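 His-tagged E. coli-expressed HADH2 at 20 nM in 100 mM Tris-HCl pH 9.0 with 0.01 % Tween-20, preincubated 15 min with compound at room temperature. Reaction with 1 mM NAD+ and 90 uM beta-hydroxybutyryl coenzyme A; NADH fluorescence (360/450 nm) read kinetically over 4 min, last minus first point.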
# HADH2 inh – inhibitors of human HADH2 dehydrogenase; Q99714; recombinant HADH2, NADH fluorescence, beta-hydroxybutyryl-CoA; Potency, µM (highest dose often 57.1 µM), for inactives: top-dose activity change, negative = inhibition, actives largely listed as inhibitors; hit rate 3.4% among 73,000; further: potency means the concentration at half of the fitted maximal effect; on the % scale 0 is the no-effect control and ±100 the full control effect; nearly all actives have a fitted effect of over 60% in size
# Target sequence (Q99714 whole entry, looked up, one chain of several): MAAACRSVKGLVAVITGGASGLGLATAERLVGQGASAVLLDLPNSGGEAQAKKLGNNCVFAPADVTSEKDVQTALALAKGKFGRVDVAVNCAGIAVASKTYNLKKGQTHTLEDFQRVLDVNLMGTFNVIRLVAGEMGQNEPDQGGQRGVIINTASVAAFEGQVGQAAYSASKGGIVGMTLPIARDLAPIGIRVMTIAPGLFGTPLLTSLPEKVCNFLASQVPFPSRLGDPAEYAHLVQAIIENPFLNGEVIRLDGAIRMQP
#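 E. coli-expressed His-tagged HADH2 tested at 20 nM in alkaline Tris buffer (pH 9.0); oxidation of 90 uM beta-hydroxybutyryl-CoA with 1 mM NAD+ tracked fluorimetrically for 4 min.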
# Active calls of the source: *; i = inactive; ? = inconclusive; · = no result shown; [ ] = another dose, or the depositor's remark. Unless noted, the call rests on the fitted dose curve; in most records, active means well fitted curve in the direction sought with a large enough effect; inconclusive means small, poorly fitted or top-dose-only effect, or another doubt; inactive means no such curve, though single readings can be large; an effect the other way counts as inactive or inconclusive.
SMILES,AID923,4-MU autofl,A350 fluor,CRE Fsk mod,HSD17B inh,HADH2 inh
COC(=O)c1c(NC(=O)c2nn(C)cc2Cl)sc2c1CCCC2,·,2.43e-07M*,2.77e-07M*,·,·,·
Cc1cc(C)c(C#N)c(N2CCSCC2)n1,2.4%,5.03e-08M*,5.95e-08M*,?,25.1µM*,?
CC(=O)Nc1cccc(-c2nnc(SCC(=O)N3CCCCC3)n2C)c1,1.4%,3.79e-07M*,4.46e-07M*,0.8%,25.1µM*,17.3%
Cc1occc1C(=O)Nc1sc2c(c1C(N)=O)CCCCC2,0.7%,2.35e-08M*,2.9e-08M*,?,?,?
CCOc1ccc2[nH]c(=O)c(CN(CCO)C(=O)c3ccc(F)cc3)cc2c1,0.4%,3.48e-07M*,4.2e-07M*,22.1%,25.1µM*,81.3%
Cn1c(C(=O)NCC2CCCO2)cc2oc3ccccc3c21 (configuration not stated),-0.8%,·,·,·,-6.1%,3.8%
COc1ccccc1NS(=O)(=O)c1cc(C(=O)O)ccc1F,0.2%,·,·,·,6.1%,-2.9%
CNc1nc(-c2ccc(C(=O)N(C)C)cc2)nc2ccccc12,0.3%,i,i,?,-10.7%,?
C=CCSc1nc2c(c(=O)[nH]c(=O)n2C)n1CC,1.1%,i,i,?,-8.2%,?
Clc1ccc(C2=Nn3c(nnc3-c3n[nH]c4c3CCC4)SC2)cc1,-0.3%,2.69e-08M*,2.96e-08M*,2.51µM*,-11.8%,13.4%
COCCNC(=O)c1c(N)n(/N=C/c2cccs2)c2nc3ccccc3nc12,·,3.97e-08M*,4.8e-08M*,·,·,·
Fc1cccc(CSc2ncnc3c2ncn3[C@H]2CCCS2)c1,-0.5%[11.5 µM],i,i,?,-1.3%[11.4 µM],12.2%[11.4 µM]
Cc1csc2ncc(C(=O)NC(C)c3ccccc3)c(=O)n12 (configuration not stated),1.4%,·,·,16.8%,31.6µM*,20µM*
CCOC(=O)C(=O)C1(C(=O)OCC)Oc2cc(OC)cc(OC)c2C(=O)C1c1ccccc1 (configuration not stated),1.1%,·,·,·,-5.7%,·
N#Cc1nc(-c2ccc(OCc3ccccc3)cc2)oc1N1CCC(C(N)=O)CC1,-2.5%,2.6e-08M*,2.45e-08M*,17.1%,12.6µM*,?
Cc1ccc2[nH]c(=O)c(CN(CC3CCCO3)C(=O)c3ccco3)cc2c1 (configuration not stated),-1.7%,?,?,-2.8%,-1.7%,3.1%
CNC(=O)N(C1=NCC(C)S1)c1ccc(F)cc1F (configuration not stated),-0.1%,?,1.05e-08M*,?,-10.5%,-0.7%
COc1cc(C2c3c(oc4ccccc4c3=O)C(=O)N2CCN2CCOCC2)cc(OC)c1OC (configuration not stated),-2.7%,i,i,4.7%,-0.8%,-0.4%
Cc1ccc(Cn2c(-c3nonc3N)nc3ccccc32)cc1,-1.5%,i,i,9.6%,-3.9%,3.7%
COc1ccc(C)cc1NC(=O)c1cnc2scc(C)n2c1=O,5.8%,·,·,?,15.8µM*,41.8%
C=C1c2cccc(O)c2C(O)=C2C(=O)[C@]3(O)C(O)=C(C(N)=O)C(=O)C(N(C)C)C3C(O)C12 (some centres not stated),5.1%,·,·,·,12.6µM*,·
CCN(CC)CCCN(Cc1cc2cc(OC)ccc2[nH]c1=O)C(=O)Nc1ccccc1,0.9%,2.11e-07M*,2.49e-07M*,-3.6%,25.1µM*,-5.5%
Cn1ccnc1Sc1nc2ccccc2nc1NS(=O)(=O)c1ccccc1,4.6%,1.09e-08M*,1.45e-08M*,?,-13.1%,?
COc1ccc(NC(=O)N2CCC3(CC2)CCN(S(C)(=O)=O)CC3)cc1,3.4%,i,i,-0.3%,-0.6%,-6.2%
COc1ccc(C)cc1NC(=O)CSc1nnc(COc2ccc(C)cc2)n1Cc1ccco1,-0.3%,1.62e-08M*,2.12e-08M*,9.1%,-7.9%,-2.5%
SMILES,AID923,4-MU autofl,A350 fluor,CRE Fsk mod,HSD17B inh,HADH2 inh
O=C(O)Cn1ccnc1[N+](=O)[O-],1.2%[11.5 µM],i,i,10.2%[7.6 µM],11.2%[11.4 µM],6.4%[11.4 µM]
CCOc1ccc(-c2nnn(CC(=O)Nc3cc(OC)ccc3OC)n2)cc1OCC,1.0%,i,?,3.16µM*,3.3%,15.4%
CC(=O)/C=C\C1[C@]2(C)CCCC(C)(C)C2CC[C@@]1(C)O (some centres not stated),-1.9%,·,·,·,2.5%,·
O=C(Nc1ccc(N2CCOCC2)c(Cl)c1)C1CCCCC1,0.9%,·,·,?,-4.5%,5.6%
COc1ccccc1-c1cc(=O)c2cc(O)ccc2o1,-0.6%,i,i,?,4.2%,-2.0%
COC(=O)C/C=C\[C@@H](C)[C@@H](/C=N\O[C@@H](C)c1cn([C@H]2COC[C@H]2O)nn1)NS(=O)(=O)c1ccc(C)cc1,-1.0%[11.5 µM],·,·,·,1.9%[11.4 µM],19.1%[11.4 µM]
FC(F)(F)c1cc(-c2ccccc2)nc(N2CCCCCC2)n1,2.5%,2.98e-08M*,2.72e-08M*,20.2%,-13.3%,1.3%
COc1ccc(OCC2CC3C(CCC(C)C3c3ccc(Br)cc3)C(=O)O2)cc1 (configuration not stated),-3.0%[11.5 µM],·,·,·,-2.4%[11.4 µM],-5.9%[11.4 µM]
O=c1n(Cc2cc3c(cc2Cl)OCO3)c(=O)n2n1CC[C@H]1/C(=N\OC[C@@H](O)COCc3ccco3)[C@H]3O[C@@H]3[C@@H](O)[C@@H]12,2.6%[11.5 µM],·,·,·,10.9%[11.4 µM],9.6%[11.4 µM]
Cc1cnc(CNc2cc(-c3ccoc3)ncn2)cn1,14.9%,i,i,-2.5%,-16.3%,-22.6%
Cc1ccc(-c2nnc3c4ccccc4c(C)nn23)cc1S(=O)(=O)N1CCN(C)CC1,-2.5%,i,i,?,3.1%,9.1%
Brc1ccc(C2=Nn3c(nnc3-c3n[nH]c4c3CCC4)SC2)cc1,-0.2%,i,i,5.01µM*,1.6%,3.4%
O=C(O)c1ccccc1NC(=O)C1CCCO1 (configuration not stated),-0.3%,i,i,-10.3%,-4.3%,2.8%
CCOc1ccccc1/C=C(\C#N)C(N)=O,-2.4%[11.5 µM],i,?,-7.4%[7.6 µM],-3.9%[11.4 µM],-5.4%[11.4 µM]
COc1ccc(OC2C=CC(c3ccccc3)OC2CO)c(C(C)(C)C)c1 (configuration not stated),-2.1%[11.5 µM],·,·,·,6.8%[11.4 µM],-6.1%[11.4 µM]
CCCCCOc1ccc(/C=c2\sc3ncnn3c2=O)cc1,0.0%,i,?,-1.6%,13.8%,-0.7%
O=C(CSc1ccc2nnc(-c3ccc(F)cc3)n2n1)NCc1ccco1,0.2%,4.47e-08M*,4.61e-08M*,-15.3%,?,-21.1%
O=C1CC2(CCCC2)CC(=O)N1CCNC[C@H]1COc2ccccc2O1,-0.5%,·,·,-15.7%,-2.4%,6.8%
Cc1nc(N)c(C#N)c(-c2cccnc2)c1C,5.6%,1.6e-08M*,2.11e-08M*,2.3%,31.6µM*,-2.8%
COc1cccc(C2CC(=O)N3CN(c4ccccc4F)CSC3=C2C#N)c1 (configuration not stated),-3.2%,·,·,?,?,1.26µM*
